Assay results: paper PMC5540273 (PLoS ONE, 2017)

Tests used:
Details in all cases: concentration: 1 μM, replicates: in singlicate; n = 1
LYN = system: LYN
LZK = system: T1, LZK
T1 construct: gene MAP3K13

MAK = system: MAK
MAP3K15 = system: MAP3K15
MAP3K1 = system: MAP3K1
MAP3K2 = system: MAP3K2
MAP3K3 = system: MAP3K3
MAP3K4 = system: MAP3K4
MAP4K2 = system: MAP4K2
MAP4K3 = system: MAP4K3
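Also: KINOMEscan kinase panel screen.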

Compound	%Inh (LYN)	%Inh (LZK)	%Inh (MAK)	%Inh (MAP3K15)	%Inh (MAP3K1)	%Inh (MAP3K2)	%Inh (MAP3K3)	%Inh (MAP3K4)	%Inh (MAP4K2)	%Inh (MAP4K3)
C[C@@H]1CCCCN1c1cc(-c2ccc3c(N)n[nH]c3c2)nc(N)n1 [GSK2258759]	0%	0%	22%	0%	0%	0%	0%	0%	0%	1%
COc1cc(Nc2nccc(N3CCC(NC(=O)Nc4cc(C)ccc4C)C3)n2)cc(OC)c1OC (stereo not drawn) [GSK1379762]	6%	0%	54%	17%	16%	0%	0%	12%	0%	0%
CN(C)CCN(C)C(=O)c1cc(-c2ccncc2)c(-c2ccc(Cl)c(O)c2)o1.Cl.Cl [SB-710397]	24%	15%	42%	0%	2%	0%	0%	14%	0%	0%
Fc1cc(Cl)ccc1Nc1ccnc2cc(-c3ccc(CN4CCCCC4)o3)ccc12 [GW560116]	0%	7%	52%	0%	0%	0%	0%	0%	0%	0%
CC(C)(C)c1ccc(C(=O)Nc2cn3cc(Cl)ccc3n2)cc1	8%	0%	15%	1%	0%	45%	0%	0%	0%	0%
Cl.c1ccc(-c2n[nH]cc2-c2ccnc(-c3ccc(CN4CCOCC4)cc3)c2)nc1 [GW776245]	6%	0%	0%	0%	0%	18%	17%	9%	0%	0%
O=C(Nc1n[nH]c2nc(-c3nccs3)c(Br)cc12)C1CCCC1 [SB-742609]	0%	0%	75%	6%	15%	5%	0%	28%	0%	0%
Cc1cccc(-c2nc(C)cc(Nc3ccncc3)n2)n1 [GSK257997]	0%	0%	16%	0%	21%	0%	0%	14%	0%	0%
O=C(Nc1n[nH]c2cc(-c3cccc(F)c3F)ccc12)C1CC1 [SB-733894]	0%	100%	21%	0%	4%	6%	30%	0%	0%	12%
